Each compound was assayed on Plasmodium falciparum Sir2 (PF13_0152, Sir2A) (assay: Plasmodium falciparum Sir2A binding compounds – biochemical, small-molecule microarray, 635 nm fluorescence, primary screen (AID 1098;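 note: score merges spot fluorescence intensity with its signal-to-noise ratio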)). Conditions: fluorescence 635 nm, higher = more signal.
With `CON=C1c2cc(OC)ccc2O[C@H](c2cccc(OC)c2)[C@H]1O` the composite z-score was 0.386.
With `C[C@@H]1CC[C@H]2C(=O)OC(Cc3ccccc3)CN2[C@H]1c1ccc(Br)cc1` (some centres not stated) the composite z-score was 0.413.
`C=CCOCC1CN2[C@@H](CC[C@@H](C)[C@@H]2c2ccc(Br)cc2)C(=O)O1` (some centres not stated) gave a composite z-score of -0.316.
Work on `COc1ccc(COC(=O)NN=C2C[C@@H](O)[C@@H](O)[C@@H]3[C@@H]4C(=O)N(Cc5ccccc5)C(=O)[C@@H]4CC[C@@H]23)cc1` yielded a composite z-score of 0.0233.
Compound `COC(=O)[C@H](C)NC(=O)CCC1CC(OC(=O)NCCc2ccc(F)cc2)CC2(CCCC(COC(=O)NCCOc3ccccc3)O2)O1` (some centres not stated) has a composite z-score of 0.612.
`COC(=O)[C@H](C)NC(=O)CCC1CC(OC(=O)NCCc2ccc(F)cc2)CC2(CCCC(COC(=O)NCCc3ccccc3OC)O2)O1` (some centres not stated) gave a composite z-score of 0.557.
`CCOC(=O)[C@H](CC(C)C)NC(=O)CCC1CC(OC(=O)NCc2ccc3c(c2)OCO3)CC2(CCCC(COC(=O)NCCC(C)C)O2)O1` (some centres not stated) showed a composite z-score of 0.0402.
Work on `C=C(C)C(=O)OC[C@H]1CN2[C@@H](CC[C@@H](C)[C@@H]2c2ccc(Br)cc2)C(=O)O1` yielded a composite z-score of 0.789.
For `CO[C@@H]1COC(=O)[C@H](COCc2ccccc2)NC(=O)CC=C[C@@H](C)[C@H](OC)COC(=O)[C@@H](C)NC(=O)CC=C[C@H]1C`, the composite z-score was 1.57.
`O=C1C[C@H](c2ccccc2)[C@H](c2ccc(Br)cc2)O1` was tested, and the composite z-score was -0.159.
Work on `CC(CCN1CCCc2nc(C)c(C)cc21)=NO[C@H](C)c1cn([C@H](CO)Cc2ccccc2)nn1` yielded a composite z-score of 0.721.
In the case of `COC(=O)[C@@H]1CC[C@H](C)[C@@H](c2ccc(Br)cc2)N1C(=O)C(F)(F)F`, the composite z-score is reported as -0.324.
